Out of some 5,500 compounds screened, about 2,000 (36%) were called active. Inconclusive results (about 18%) are left out. No stated cut-off is given here; in the data, active means normalized growth mostly below about 0.91 (no sharp cut-off); inconclusive means no clear call, values can overlap the other calls; inactive means mostly above about 0.92. The list shows a part of the results.
Assay: chemical genetic growth profiling, strain panel (AID 1159580);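 further: tested at 20 µM; growth read once vehicle control cultures reached saturation at 30 °C; 1 = growth at the plate median or of vehicle wells; lower values mean less growth of the strain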
Conditions: S. cerevisiae deletion strains, growth OD

Measured: normalized growth

CC1(C)C(=O)C=CC2(C)C3CCC4(C)C(c5ccoc5)CC5OC54C3C(O)CC12 (stereo unspecified)
inactive: locus YAL013W, strain DEP1, hits give low values 0.975 | locus YBR021W, strain FUR4, hits give low values 0.985 | locus YBR229C, strain ROT2, hits give low values 0.995 | locus YCL029C, strain bik1, hits give low values 1.01 | locus YDL035C, strain GPR1, hits give low values 0.942 | locus YDL074C, strain BRE1, hits give low values 0.862 | locus YDL101C, strain DUN1, hits give low values 0.958 | locus YDL134C, strain PPH21, hits give low values 0.945 | locus YDL185W, strain tfp1, hits give low values 1.02 | locus YDL192W, strain arf1, hits give low values 0.986 | locus YDR101C, strain arx1, hits give low values 0.98 | locus YDR162C, strain NBP2, hits give low values 0.882 | locus YDR318W, strain mcm21, hits give low values 0.992 | locus YDR388W, hits give low values 1.02 | locus YDR502C, strain sam2, hits give low values 1.01 | locus YER110C, hits give low values 1.03 | locus YER155C, strain BEM2, hits give low values 0.988 | locus YER167W, strain BCK2, hits give low values 0.961 | locus YGL078C, strain dbp3, hits give low values 1.02 | locus YGL086W, strain mad1, hits give low values 0.975 | locus YGL248W, strain PDE1, hits give low values 0.958 | locus YGR135W, strain pre9, hits give low values 0.984 | locus YGR229C, strain SMI1, hits give low values 0.868 | locus YGR252W, strain gcn5, hits give low values 0.981 | locus YHR030C, strain SLT2, hits give low values 1 | locus YHR079C, strain IRE1 (second series), hits give low values 1.02 | locus YHR094C, strain hxt1, hits give low values 1.02 | locus YHR129C, strain ARP1, hits give low values 0.977 | locus YHR200W, strain rpn10, hits give low values 0.993 | locus YIL066C, strain RNR3, hits give low values 0.926 | locus YIL073C, strain SPO22, hits give low values 0.999 | locus YIL125W, strain kgd1, hits give low values 0.999 | locus YIR030C, strain dcg1, hits give low values 1.01 | locus YJL095W, strain BCK1, hits give low values 0.884 | locus YJL134W, strain LCB3, hits give low values 0.992 | locus YJL168C, strain set2, hits give low values 1.01 | locus YJL187C, strain SWE1 (second series), hits give low values 0.955 | locus YJR075W, strain HOC1, hits give low values 0.981 | locus YKL009W, strain mrt4, hits give low values 1.01 | locus YKL068W, hits give low values 1.01 | locus YKL085W, strain MDH1 (second series), hits give low values 1 | locus YKL085W, strain MDH1, hits give low values 1 | locus YKR001C, strain vps1, hits give low values 0.984 | locus YLR039C, strain RIC1, hits give low values 0.785 | locus YLR058C, strain SHM2, hits give low values 0.975 | locus YLR102C, strain apc9, hits give low values 1.01 | locus YLR268W, strain sec22, hits give low values 0.987 | locus YLR330W, strain CHS5, hits give low values 0.965 | locus YLR371W, strain rom2, hits give low values 1 | locus YLR418C, strain cdc73, hits give low values 0.951 | locus YML016C, strain PPZ1, hits give low values 0.993 | locus YML032C, strain rad52, hits give low values 1 | locus YML124C, strain tub3, hits give low values 1.01 | locus YMR078C, strain ctf18, hits give low values 1 | locus YMR223W, strain ubp8, hits give low values 0.993 | locus YMR307W, strain GAS1, hits give low values 0.842 | locus YNL067W, strain RPL9B, hits give low values 0.978 | locus YNL128W, strain TEP1, hits give low values 0.972 | locus YNL153C, strain GIM3, hits give low values 0.983 | locus YNL233W, strain BNI4, hits give low values 0.938 | locus YNL250W, strain rad50, hits give low values 1.02 | locus YNL271C, strain bni1, hits give low values 1.01 | locus YNL298W, strain CLA4, hits give low values 1.03 | locus YNL307C, strain MCK1, hits give low values 1 | locus YNR052C, strain pop2, hits give low values 0.995 | locus YOL006C, strain TOP1, hits give low values 0.956 | locus YOL012C, strain htz1 1.23 | locus YOL147C, strain pex11, hits give low values 1 | locus YOR061W, strain CKA2, hits give low values 0.979 | locus YOR069W, strain VPS5, hits give low values 0.989 | locus YOR136W, strain idh2, hits give low values 1.02 | locus YOR144C, strain elg1, hits give low values 1.01 | locus YOR184W, strain ser1, hits give low values 0.886 | locus YOR316C, strain cot1, hits give low values 1.02 | locus YPL055C, strain LGE1, hits give low values 0.928 | locus YPL241C, strain CIN2, hits give low values 0.995 | locus YPR119W, strain clb2, hits give low values 1.02 | locus YPR141C, strain kar3, hits give low values 1.01 | locus YPR163C, strain tif3, hits give low values 1.02 | locus YPR167C, strain met16, hits give low values 1 | strain wtn01, hits give low values 0.993

From PubChem BioAssay AID1159580 (chemical genetic matrix, 2015)
